Measurements published in PubChem BioAssay.
Calls of active or inactive are those of the source. Unless noted, the rule behind the calls is not given here.

Assays:
[1] = A549 cell viability effects, profiling panel, calcein-AM fluorescence, 48 h, basal (AID 1162); conditions: higher = more signal; note: test concentration not given here
[2] = adipocyte viability effects, profiling panel, cell-based, 3T3-L1 adipocytes, calcein-AM fluorescence, 48 h, basal (AID 1163); conditions: 3T3-L1 adipocytes viability, higher = more signal; note: test concentration not given here
[3] = HepG2 cell viability effects, profiling panel, calcein-AM fluorescence, 48 h, basal (AID 1164); conditions: higher = more signal; note: test concentration not given here
[4] = MM1S cell viability effects, profiling panel, calcein-AM fluorescence, 48 h, basal (AID 1165); conditions: higher = more signal;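 note: viability of MM1S multiple myeloma cells under basal unstimulated conditions; test concentration not given here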
[5] = basal RPMI8226 viability, no added stimulus, profiling panel, cell-based, calcein-AM fluorescence, 48 h, PK04 Diversity Set (AID 1166); conditions: RPMI8226 myeloma viability, higher = more signal;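 note: cells grown under basal conditions without added stimulus; test concentration not given here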
[6] = basal HepG2 mitochondrial membrane potential changes, profiling panel, cell-based, JC-1 fluorescence, 24 h, 100 nL compound (AID 1167); conditions: higher = more signal; note: test concentration not given here
[7] = basal 3T3-L1 adipocyte mitochondrial potential changes, profiling panel, cell-based, JC-1 fluorescence, 3T3-L1 adipocytes, 24 h, 100 nL compound (AID 1168); conditions: JC-1 mitochondrial fluorescence, higher = more signal, called active from +8 up or from −8 down; note: test concentration not given here
[8] = basal RPMI8226 mitochondrial membrane potential changes, profiling panel, cell-based, JC-1 fluorescence, 24 h, 100 nL compound (AID 1169); conditions: RPMI8226 myeloma, JC-1 mitochondrial potential fluorescence, higher = more signal; note: test concentration not given here
[9] = basal MM1S mitochondrial membrane potential changes, profiling panel, cell-based, JC-1 fluorescence, 24 h, 100 nL compound (AID 1170); conditions: higher = more signal; note: test concentration not given here
[10] = A549 lung cancer cell viability effects, profiling panel, resazurin fluorescence, 24 h, PK04 Diversity Set (AID 1171); conditions: higher = more signal, called active from +8 up or from −8 down; note: test concentration not given here
[11] = HepG2 liver cancer cell viability effects, profiling panel, resazurin fluorescence, 24 h, PK04 Diversity Set (AID 1172); conditions: higher = more signal; note: test concentration not given here
[12] = basal S. cerevisiae growth modulation, no modifier, primary screen, OD600, strain BY4716, 24 h, basal condition (AID 1173); conditions: OD600, 24 h, higher = more signal, called active from +8 up or from −8 down
[13] = MM1S myeloma cell viability, profiling panel, resazurin fluorescence, basal, 24 h, PK04 Diversity Set (AID 1174); conditions: higher = more signal, called active from +8 up or from −8 down;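 note: MM1S multiple myeloma cell line; test concentration not given here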
[14] = molecular target: Dihydroorotate dehydrogenase (quinone), mitochondrial (Plasmodium falciparum (isolate 3D7)) (UniProt Q08210); assay: PfDHODH enzyme inhibitors, primary screen, biochemical, C-terminal His tag, absorbance 600 nm (AID 1175); conditions: DCIP absorbance 600 nm, higher = more signal, called active from +8 up or from −8 down;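 note: recombinant parasite enzyme with a five histidine tag at its C terminus; test concentration not given here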
[15] = P. aeruginosa biofilm formation inhibitors, primary screen, strain PAO1, LB-PBS medium, absorbance 600 nm (AID 1176); note: test concentration not given here; conditions: P. aeruginosa PAO1 growth/biofilm, A600, 12 h; higher = more signal
[16] = S. cerevisiae RM11-1a growth modifiers, primary screen, strain RM11-1a, OD600, basal, 24 h (AID 1177); conditions: OD600, 24 h, higher = more signal, called active from +8 up or from −8 down;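 note: cultures grown under basal conditions with no added stressor; test concentration not given here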
[17] = E. coli acrAB mutant growth effects, primary screen, E. coli filamentation inducers, strain DRC39, OD650, 24 h (AID 1178); conditions: higher = more signal, called active from +8 up or from −8 down;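 note: growth measured as culture turbidity by optical density at 650 nm; test concentration not given here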
[18] = E. coli acrAB mutant growth effects, primary screen, E. coli filamentation inducers, strain DRC39, OD650, 48 h (AID 1179);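 note: screen aims at cell division blockers that make cells filament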; conditions: E. coli DRC39 delta-acrAB growth, higher = more signal, called active from +8 up or from −8 down
[19] = RPMI8226 myeloma cell viability, profiling panel, resazurin fluorescence, basal, 24 h, PK04 Diversity Set (AID 1180); conditions: higher = more signal;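 note: RPMI8826 multiple myeloma cell line at 5000 cells per well; test concentration not given here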
[20] = molecular target: E3 ubiquitin-protein ligase XIAP (Homo sapiens) (UniProt P98170); assay: XIAP binders, primary screen, biophysical, small-molecule microarray, fluorescence 635 nm (AID 1181); conditions: small-molecule microarray binding, higher = more signal;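 note: score merges 667 nm emission and signal to noise over triplicate slides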
E3 ubiquitin-protein ligase XIAP (Homo sapiens), sequence (P98170 whole entry, looked up): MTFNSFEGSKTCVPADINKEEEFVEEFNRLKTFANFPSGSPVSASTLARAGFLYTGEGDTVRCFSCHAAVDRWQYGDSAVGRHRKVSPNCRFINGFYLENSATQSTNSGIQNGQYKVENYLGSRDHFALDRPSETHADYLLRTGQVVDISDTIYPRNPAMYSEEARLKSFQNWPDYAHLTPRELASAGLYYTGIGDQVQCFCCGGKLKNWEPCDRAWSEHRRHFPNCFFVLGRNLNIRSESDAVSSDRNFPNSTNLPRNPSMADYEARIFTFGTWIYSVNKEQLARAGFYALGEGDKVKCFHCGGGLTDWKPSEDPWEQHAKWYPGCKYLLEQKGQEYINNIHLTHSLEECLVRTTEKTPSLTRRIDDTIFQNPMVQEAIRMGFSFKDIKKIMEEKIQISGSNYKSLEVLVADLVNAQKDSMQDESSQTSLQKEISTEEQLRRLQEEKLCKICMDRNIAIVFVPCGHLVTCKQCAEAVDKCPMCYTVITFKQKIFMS

Dihydroorotate dehydrogenase (quinone), mitochondrial (Plasmodium falciparum (isolate 3D7)), sequence (Q08210 whole entry, looked up): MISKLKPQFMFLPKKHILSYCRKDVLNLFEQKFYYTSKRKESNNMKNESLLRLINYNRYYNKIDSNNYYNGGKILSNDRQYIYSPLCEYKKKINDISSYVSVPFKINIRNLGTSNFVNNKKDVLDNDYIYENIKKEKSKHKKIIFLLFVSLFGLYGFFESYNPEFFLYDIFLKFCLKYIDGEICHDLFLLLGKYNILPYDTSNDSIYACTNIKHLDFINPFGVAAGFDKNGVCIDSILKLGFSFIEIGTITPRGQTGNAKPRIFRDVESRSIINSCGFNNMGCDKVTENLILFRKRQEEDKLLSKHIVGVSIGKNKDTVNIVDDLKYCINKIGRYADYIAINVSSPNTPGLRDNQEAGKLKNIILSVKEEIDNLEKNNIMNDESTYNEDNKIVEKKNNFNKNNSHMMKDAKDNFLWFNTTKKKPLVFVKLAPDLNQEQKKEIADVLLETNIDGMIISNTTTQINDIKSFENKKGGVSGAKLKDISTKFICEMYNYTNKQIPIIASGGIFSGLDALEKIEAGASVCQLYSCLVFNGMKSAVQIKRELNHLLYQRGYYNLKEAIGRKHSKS

| Structure (SMILES) | z-score [1] | z-score [2] | z-score [3] | z-score [4] | z-score [5] | z-score [6] | z-score [7] | z-score [8] | z-score [9] | z-score [10] | z-score [11] | z-score [12] | z-score [13] | composite z-score [14] | z-score [15] | z-score [16] | z-score [17] | z-score [18] | z-score [19] | composite z-score [20] |
| --- | --- | --- | --- | --- | --- | --- | --- | --- | --- | --- | --- | --- | --- | --- | --- | --- | --- | --- | --- | --- |
| C=C(COC)/C(=C/C[C@H](OC(=O)c1ccncc1)c1ccccc1OCCO)c1cnc2ccccc2c1 | 0.265 | 0.688 | -0.693 | -2.28 | -0.533 | 1.23 | -0.296 (inactive) | -0.32 | -0.0279 | 2.05 (inactive) | 2.02 | -0.865 (inactive) | 0.247 (inactive) | -3.12 (inactive) | -0.104 (inactive) | -0.0351 (inactive) | 0.213 (inactive) | -0.121 (inactive) | 0.377 | -0.0102 |
| CCOC(=O)C1=CC[C@@H](c2cccc(Cl)c2)N(S(=O)(=O)c2ccc(C)cc2)C1 | -0.236 | 0.472 | 0.46 | -1.14 | -0.789 | 0.584 | 1.34 (inactive) | -0.043 | -0.51 | -0.617 (inactive) | -0.36 | 0.255 (inactive) | -0.347 (inactive) | -1.54 (inactive) | -0.405 (inactive) | -0.188 (inactive) | 0.242 (inactive) | 1.2 (inactive) | -0.277 | -0.149 |
| CCCCC(=C=CC[C@@H](O)c1ccccc1OCCO)C[C@@H](O)COCc1ccccc1 | 0.75 | 0.52 | 0.522 | -2.34 | -2.12 | 0.554 | 0.623 (inactive) | -0.261 | 0.13 | 0.607 (inactive) | -0.202 | -0.984 (inactive) | 0.12 (inactive) | -2.09 (inactive) | 0.0478 (inactive) | -2.79 (inactive) | 0.666 (inactive) | 0.406 (inactive) | 0.267 | 0.0022 |
| CCCCC=C[C@@H](NC(=O)c1ccc(-c2ccccc2)cc1)c1ccccc1 | -1.58 | -0.768 | -1.47 | -0.795 | -2.1 | -4.15 | 0.045 (inactive) | -0.741 | -0.819 | -0.305 (inactive) | 0.272 | -0.447 (inactive) | -0.821 (inactive) | 0.34 (inactive) | 0.191 (inactive) | 0.491 (inactive) | -0.335 (inactive) | -0.0289 (inactive) | -1.75 | -0.0272 |
| COc1ccc([Si](C)(C)[C@@H]2[C@@H](CC(=O)N3Cc4ccccc4C[C@H]3CO)O[C@]3(C(=O)N(Cc4cccc(N5C(=O)c6cccc7cccc5c67)c4)c4ccccc43)[C@H]2C)cc1 | -0.419 | 1.11 | -0.553 | -0.428 | -1.41 | -0.715 | 1.14 (inactive) | -0.98 | -1.36 | -1.28 (inactive) | -0.468 | 0.517 (inactive) | -1.54 (inactive) | -3.83 (inactive) | 1.42 (inactive) | 0.618 (inactive) | 0.226 (inactive) | -0.143 (inactive) | -0.711 | -0.253 |
| O=C1O[C@@H](c2ccccc2)[C@@H](c2ccccc2)N2[C@@H](c3ccccc3OCCO)[C@]3(C(=O)Nc4ccc(C#CCCO)cc43)[C@@H](C(=O)N3CCCCCCC3)[C@H]12 | 0.22 | 0.251 | 0.717 | -1.68 | -4.14 | 0.548 | 0.363 (inactive) | -1.11 | -1.63 | -0.184 (inactive) | 0.29 | 0.355 (inactive) | -1.91 (inactive) | -0.452 (inactive) | 1.26 (inactive) | 0.753 (inactive) | -0.291 (inactive) | 0.321 (inactive) | -4.5 | 2.45 |
| CCOC(=O)C[C@H]1[C@H](OC(=O)c2ccccc2-c2ccccc2)[C@@H](NC(=O)c2ccc(-c3ccccc3)cc2)c2cc(OCCCO)ccc2N1C(=O)c1ccc2ccccc2n1 | -0.137 | -0.163 | 0.336 | 0.402 | -0.485 | -0.149 | 1.18 (inactive) | 0.0491 | -0.63 | 0.524 (inactive) | -0.0523 | 0.662 (inactive) | 0.128 (inactive) | -0.0558 (inactive) | 0.318 (inactive) | 0.752 (inactive) | -0.447 (inactive) | -0.0565 (inactive) | 0.636 | 0.0891 |
| CCCC[C@@H]1C[C@H]1[C@@H](NC(=O)Cc1ccccc1)c1ccc(-c2ccccc2)cc1 | -0.902 | -0.12 | -0.323 | -0.378 | -1.48 | -0.929 | -0.118 (inactive) | 0.043 | -1.71 | 0.261 (inactive) | 1.21 | 0.953 (inactive) | 0.143 (inactive) | 0.183 (inactive) | -1.19 (inactive) | 0.636 (inactive) | -0.104 (inactive) | 0.289 (inactive) | -1.18 | -0.0351 |
| COCCOC(=O)N1C(=O)[C@@]2(c3cc(C#Cc4ccc(OC)cc4)ccc31)[C@H](c1ccc(O)cc1)N1[C@H](c3ccccc3)[C@H](c3ccccc3)OC(=O)[C@H]1[C@@H]2C(=O)N1CCCCCCC1 | 0.403 | 0.703 | -0.261 | -1.08 | -1.29 | -0.902 | 1.18 (inactive) | -0.464 | -0.414 | -0.0155 (inactive) | -0.113 | 0.603 (inactive) | -0.431 (inactive) | -0.15 (inactive) | 0.213 (inactive) | 0.266 (inactive) | -0.551 (inactive) | -0.341 (inactive) | -0.332 | -0.158 |
